Reference: PubChem BioAssay (NCI)
Compounds without any hit were thinned out: in the full panel of roughly 83,000, 20% have a hit.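 Percent growth is the endpoint: 0 to 100 indicates growth inhibition (40 means 60% inhibition), 0 means no net growth, and negative values indicate cell death.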 A number with no mark means an inactive call. Calls of active or inactive are those of the source. The calls were made as follows: active = growth percent below 10; inactive = the rest.

Legend:
Test in all cases: NCI-60 one-dose screen, 48 h (100 = growth as untreated, 0 = no growth, -100 = all killed)
Conditions in all cases: 10 µM unless noted
[1] = system: HCT-15 colon
[2] = system: HT29 colon
[3] = system: SNB-75 CNS
[4] = system: U251 CNS
[5] = system: PC-3 prostate
[6] = system: SK-MEL-5 melanoma
[7] = system: UACC-62 melanoma
[8] = system: LOX IMVI melanoma
[9] = system: SK-MEL-28 melanoma
[10] = system: SK-MEL-2 melanoma
[11] = system: SN12C renal
[12] = system: UO-31 renal
[13] = system: TK-10 renal
[14] = system: ACHN renal
[15] = system: CAKI-1 renal
[16] = system: CCRF-CEM leukemia
[17] = system: MOLT-4 leukemia
[18] = system: A498 renal
[19] = system: EKVX NSCLC

Structure (SMILES)	growth [1]	growth [2]	growth [3]	growth [4]	growth [5]	growth [6]	growth [7]	growth [8]	growth [9]	growth [10]	growth [11]	growth [12]	growth [13]	growth [14]	growth [15]	growth [16]	growth [17]	growth [18]	growth [19] [%]
COc1cc(Cn2c(-c3nonc3N)nc3ccccc32)ccc1C	19.5%	0.109% (active)	-0.424% (active)	21.6%	24.4%	19.1%	37.9%	42.6%	51.6%	20.5%	36%	48.3%	54%	41.2%	46%	16.2%	21.2%		
CN(C)c1ncc(-c2ccc(C(F)(F)F)cc2)c(NC2CCCCCC2)n1	77.4%	34.4%	78.2%	40.1%	22%	39.6%	31.4%	66.2%	48.9%	56.6%	45.9%	31%	65.2%	16.5%	85.5%	45.5%	76.5%	81.2%	
CCCOC(=O)C1(O)CCCC1	93.9%	96.3%	80.9%	104%	96.9%	99.4%	105%	108%	99.2%	90.8%	102%	90.6%	98.8%	94%	102%		93.1%	103%	
O=c1[nH]c(CN2CCN(c3ccccc3F)CC2)nc2sc3c(c12)CCC3	112%	106%	87.8%	104%	102%	107%	91.9%	99.2%	117%	87.6%	99.7%	95.2%	-3.37% (active)	113%	122%	100%	99.8%	93%	100
COC12CC(=O)C(C(C)=O)=C(O)C1(C)c1c(O)c(C)c(O)c(C(C)=O)c1O2 (stereo not drawn)	66.6%	86.5%	83.5%	57.2%	73%	46.1%	40.6%	57.5%	86.4%	41.9%	49.1%	48.9%	78.4%	77.9%	71.5%	47.2%	75.3%	61.1%	
COc1ccc(OC)c(-c2ccc(-c3ccccc3N)c3[nH]c4ccccc4c23)c1	88.3%	63.4%	89.7%	77.9%	59%	79.4%		84%	107%	77.1%	87.6%	58.4%	103%	80.7%	73%	103%	56.4%		
COc1ccc(Cn2cc(COc3cc(/C=C/C(=O)c4cc(OC)c(OC)c(OC)c4)ccc3OC)nn2)cc1	38.5%	13%	59.8%	44.6%	44.5%	80.2%	70.1%	36.4%	84.6%	87.1%	51%	37.8%		64.6%	17.5%	2.56% (active)	82.3%	81.4%	
CC[C@H](C)[C@H]1NC(=O)[C@@H](N[C@](C)(O)[C@@H](N)CC(C)C)[C@@H](C)OC(=O)[C@H](Cc2ccc(OC)cc2)N(C)C(=O)[C@@H]2CCCN2C(=O)[C@H](CC(C)C)NC(=O)[C@@H](C)C(=O)[C@H](C(C)C)OC(=O)C[C@@H]1O	0.591% (active)	-24.6% (active)	-11.1% (active)	-11.8% (active)	2.33% (active)	-56.9% (active)	-42.9% (active)	-55.9% (active)	-13.6% (active)	-55.8% (active)	-8.75% (active)	-19.9% (active)	-15% (active)	-10.9% (active)	-22.1% (active)	-19% (active)		-28.9% (active)	
C=CCn1c(C)nc2ccc(Nc3nc(Nc4ccc(F)cc4)nc4ccccc34)cc21	34.5%	18.7%	54.6%	59.6%	42.1%	33.3%	63.2%	45.3%	72%	58.1%	66.2%	37.4%	82.3%	67.6%	58.2%	22.5%	-5.55% (active)		
O=C(Nc1ccc(F)c(Cl)c1)c1n[nH]c(=O)c2ccccc12	89.6%	112%	94.2%	90.3%	112%	90.9%	81.4%	87.4%	115%	74.8%	98.1%	106%	157%	89.1%	89.5%	105%	97.2%	103%	123
CC/C=C\C[C@H](O)C/C=C1/C(=O)C(Cl)=C[C@@H]1C/C=C\CCCC(=O)O	16.2%	18.7%	71.7%	17.5%	43.7%	69.1%	1.46% (active)	4.09% (active)	43.7%	54%	22.8%	64.2%	78.9%	45.3%	79.1%	2.58% (active)	40.5%	134%	63.9
COc1ccc(-c2nnc(COc3ccc(NS(=O)(=O)c4ccc(OC)cc4)cc3F)o2)cc1	85.1%	91.1%	77.4%	82.2%	56.3%	43.9%	64.8%	86.3%	97%	68.2%	89.8%	51.1%	80.9%	72.1%	64.1%	43.1%	60%	59.2%	
COc1cc(NS(C)(=O)=O)ccc1Nc1c2ccc([N+](=O)[O-])cc2nc2c(C)cccc12	12.4%	-0.0847% (active)	5.27% (active)	0.458% (active)	8.53% (active)	-0.826% (active)	16.2%	-3.95% (active)	41.7%	25.4%	2.9% (active)	-3.4% (active)	5.21% (active)	-30.9% (active)	-21.2% (active)	-11.8% (active)	-8.62% (active)	-23.5% (active)	
COC1=CC(c2ccc[nH]2)=N/C1=C\c1[nH]c(C)c(C(=O)CCCCC(=O)NCc2ccccc2)c1C	-19.5% (active)	-49% (active)	21.7%	10.6%	-13.9% (active)	43.9%	89.4%	-56.3% (active)	140%	97.1%	44.9%	13.9%	45.8%	50.2%	-9.17% (active)	39.2%	70.1%	89.1%	
CC(C)C[C@H](NC(=O)[C@@H](Cc1ccccc1)n1ccc(Nc2ccccc2)cc1=O)B(O)O	28.9%	-14.1% (active)	-18.6% (active)	5.67% (active)	21.1%	-68.2% (active)		-66.7% (active)	21.7%	-14.9% (active)	-25.1% (active)	-44% (active)	-0.144% (active)	20.9%		-5.5% (active)	-8.47% (active)	-47.3% (active)	
COC(=O)CCCCCCN=Cc1c(O)c(O)c(C(C)C)c2cc(C)c(-c3c(C)cc4c(C(C)C)c(O)c(O)c(C=NCCCCCCC(=O)OC)c4c3O)c(O)c12	13.1%	6.88% (active)	59.4%	11.5%	16%	43.4%	17.7%	21.4%	36.1%	24.7%	22.8%	21.8%	12.4%	21.6%	65.4%	16.1%	15.8%	46.1%	23.9
